Test results: PubChem BioAssay (NCI)
About 79,000 compounds went through this panel and 15% of them were active in at least one assay; those are over-represented in the sample as a whole. No stated cut-off is given here; in the data, active means growth inhibition above about 70%; inactive means the rest.

Experiments:
[1] = NCI Yeast Anticancer Drug Screen. Data for the rad50 strain (AID 155);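 further: 0% = growth of vehicle-only cultures of the same strain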; settings: S. cerevisiae rad50 strain growth inhibition; at 50.0 µM; stronger effect = higher value
Procedure, shortened: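 Relative growth inhibition (compound vs vehicle) was measured in yeast with a defined repair-gene alteration.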

[2] = NCI Yeast Anticancer Drug Screen. Data for the mec2-1 strain (AID 157); settings: S. cerevisiae mec2-1 strain, at 50.0 µM, stronger effect = higher value
Procedure, shortened: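 Yeast mec2-1 mutant treated with compound. Readout: growth inhibition vs vehicle controls.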

[3] = NCI Yeast Anticancer Drug Screen. Data for the sgs1 mgt1 strain (AID 161);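 further: 0% = growth of cultures given vehicle only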; settings: S. cerevisiae sgs1 mgt1 strain, at 50.0 µM, stronger effect = higher value
Procedure, shortened: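 Mutant yeast exposed to compound; growth scored against vehicle-only wells.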

[4] = NCI Yeast Anticancer Drug Screen. Data for the cln2 rad14 strain (AID 165);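 further: 0% = growth equal to vehicle treated cultures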; settings: S. cerevisiae cln2 rad14 strain, at 50.0 µM, stronger effect = higher value
Procedure, shortened: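 cln2 rad14 yeast strain; compound exposure; growth inhibition read vs vehicle controls.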

[5] = NCI Yeast Anticancer Drug Screen. Data for the bub3 strain (AID 167); settings: S. cerevisiae bub3 mutant strain, at 50.0 µM, stronger effect = higher value
Procedure, shortened: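 Screening used yeast with an engineered genetic alteration affecting cell cycle control. Compound-exposed cultures were compared with vehicle cultures, and reduced growth was taken as inhibition.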

[6] = NCI Yeast Anticancer Drug Screen. Data for the mlh1 rad18 strain (AID 175); settings: S. cerevisiae mlh1 rad18 strain growth inhibition; at 50.0 µM; stronger effect = higher value
Procedure, shortened: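 Yeast w/ defined DNA-repair lesions; compound exposure; growth vs vehicle controls → % inhibition.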

Measured: growth inhibition

C=CCN(CC=C)/N=N/c1nc[nH]c1C(N)=O
inactive: [1] 28.1% | [2] 8.55% | [3] 14.7% | [4] 5.75% | [5] -5.55% | [6] 22.1%

O=S(NOCc1ccccc1)c1ccccc1 (configuration not stated)
inactive: [1] 13.3% | [2] 24.2% | [3] 3.95% | [4] -31.8% | [5] -6% | [6] 9.75%

CCN(CC)Cc1cc2[nH]c3c4ccc(Cl)cc4ncc3c2cc1OC
inactive: [1] 23.8% | [2] 11.8% | [3] -6.15% | [4] -2.65% | [5] -45.5% | [6] -42.6%

CCOP(=O)(OCC)/C(C#N)=C/c1cnc(-c2ccccc2)[nH]1
inactive: [1] -38% | [2] -4.85% | [3] -32.8% | [4] 16.1% | [5] 13.4% | [6] -34%

CCc1ccc(OC(=O)CCl)cc1
inactive: [1] -19.4% | [2] 9.5% | [3] -21.6% | [4] -28.7% | [5] -3.4% | [6] -42.5%

COc1ccc(N=C2C(=Nc3ccc(OC)cc3)N(c3ccccc3[N+](=O)[O-])C(=S)N2c2ccc(OC)cc2)cc1
inactive: [1] 3.6% | [2] -24% | [3] 10.7% | [4] -49.5% | [5] -1.35% | [6] -10.9%

C/C(=N\NC(=O)c1ccncc1)c1ccc(Cl)cc1Cl
inactive: [1] 5.85% | [2] 7.15% | [3] 0.55% | [4] 1.95% | [5] 4.65% | [6] 8.5%

Cc1ccc(-c2nc(C)c(C(=O)Nc3ccc(Cl)cc3)s2)cc1
inactive: [1] -36.6% | [2] -25.4% | [3] -59.4% | [4] 2.85% | [5] -12.3% | [6] -65.9%

CCOC(=O)C1(C(=O)OCC)CCC(C(OC)OC)C(CC(=O)OC)C1 (configuration not stated)
inactive: [1] -2.45% | [2] -15.7% | [3] -5.2% | [4] -6.5% | [5] 26.4% | [6] 16.4%

CCCCCCCCCC(=O)N/N=C/c1ccccc1O
inactive: [1] -4.3% | [2] 12.7% | [3] 19.2% | [4] -19.1% | [5] 19.9% | [6] 13.8%

O=C(C[n+]1cc(Br)cc(Br)c1)c1ccc2ccccc2c1
inactive: [1] 27.2% | [2] 3.45% | [3] 7.7% | [4] 11.8% | [5] 20.2% | [6] 43.6%

COC(=O)/C(=N\NC(=S)NN)C(C(=O)C(=O)Nc1ccccc1C(N)=O)c1nc2ccccc2[nH]c1=O (configuration not stated)
inactive: [1] 24.9% | [2] 6.9% | [3] 14.9% | [4] -42.5% | [5] -4.5% | [6] 23.1%

CC(C)C(C)(O)CO (configuration not stated)
inactive: [1] -21.9% | [2] 1.75% | [3] -1.2% | [4] 16.8% | [5] -6.2% | [6] -13.7%

CCCc1nc(N)nc(C(=O)Nc2cccc(C(F)(F)F)c2)c1CC
inactive: [1] -15.2% | [2] -19.4% | [3] 5.1% | [4] 4.05% | [5] 2.15% | [6] -8.25%

COCn1cnc2c(F)ncnc21
inactive: [1] 3.85% | [2] -1.4% | [3] -5.1% | [4] -29.1% | [5] -11.2% | [6] -3.1%

O=C1CC(c2ccccc2)=NN1c1ccccc1
inactive: [1] -8.3% | [2] -25.4% | [3] -5.55% | [4] 9.5% | [5] -23.8% | [6] 18.6%

Fc1ccc(NC(=S)Nc2ccc(F)cc2)cc1
inactive: [1] -19.4% | [2] -5.8% | [3] -10.7% | [4] -6.65% | [5] 15.1% | [6] 3.4%

CCOC(=O)C12CCCC1(O)N(NC(=O)OC(C)(C)C)C(C)=C2C(=O)OC (configuration not stated)
inactive: [1] -7.85% | [2] 15.1% | [3] -2.6% | [4] -43.2% | [5] 0.35% | [6] -7.5%

NC(=O)/C(=C(/O)C(=O)O)c1ccnc2ccccc12
inactive: [1] 4.85% | [2] -4.8% | [3] 7.35% | [4] -41% | [5] -4.2% | [6] -2.15%

CSC(=S)Nc1cc(C)cc(C)n1
inactive: [1] 29.8% | [2] 17.7% | [3] 62.1% | [4] 38% | [5] 42.8% | [6] 60.8%

CC1C(=O)N(c2ccccc2)C1c1ccccc1 (configuration not stated)
inactive: [1] -18.6% | [2] -31.3% | [3] -11.9% | [4] -24.6% | [5] 2.95% | [6] -19.6%

NS(=O)(=O)c1ccc(NC(=O)Nc2cccc(Cl)c2)cc1
inactive: [1] 1.35% | [2] 12.6% | [3] 15.5% | [4] -4.9% | [5] 46.4% | [6] -11.3%

N#CC(=S)Nc1ccc(Cl)c(Cl)c1
inactive: [1] -4.8% | [2] 27.9% | [3] 22.6% | [4] -36% | [5] -1.95% | [6] 31.8%

CC(C)(C)C(=O)Nc1c(Cl)c(C2CC2)nn1-c1ccccc1
inactive: [1] 7.55% | [2] -0.55% | [3] 24.7% | [4] 11.3% | [5] 22.4% | [6] 19.4%

COC(=O)c1nc(N)nc(C(=O)OC)c1C(=O)c1ccncc1
inactive: [1] -12.2% | [2] -19.9% | [3] 0.1% | [4] -16.1% | [5] -24.9% | [6] -4.45%

Nc1ccc(O)c(C(=O)O)c1
inactive: [1] 24.1% | [2] 11.2% | [3] 11.2% | [4] 0.8% | [5] 1.35% | [6] 26.6%

CC(=O)Nc1ccc(Br)cc1
inactive: [1] 0.85% | [2] -5.6% | [3] -18.4% | [4] -34% | [5] -17.1% | [6] 0.1%

ClC(Cl)(Cl)C(N1CCN(c2ccccc2)CC1)N1CCN(c2ccccc2)CC1
inactive: [1] 8.95% | [2] -34% | [3] -29.4% | [4] -38.5% | [5] -25.9% | [6] -17.6%

COc1cc([C@@H]2c3cc4c(cc3[C@H](OC3OC5COC(C(C)C)OC5C(O)C3O)C3COC(=O)[C@@H]32)OCO4)cc(OC)c1OC (some centres not stated)
inactive: [1] 11.6% | [2] 46.7% | [3] 31% | [4] 3.2% | [5] 9.25% | [6] -41.8%

OCCSc1ccc(Cl)cc1
inactive: [1] 14.4% | [2] 25.9% | [3] 5.95% | [4] -31.5% | [5] 12.8% | [6] 27.5%

CC(=O)OCC1OC(n2c(-c3ccc(Cl)cc3)cc(-c3ccccc3)c(C#N)c2=S)C(OC(C)=O)C(OC(C)=O)C1OC(C)=O (configuration not stated)
inactive: [1] 20.6% | [2] -9.25% | [3] 6.5% | [4] 2.8% | [5] 17.8% | [6] 14.2%

O=S(=O)(O)CC(O)CSSCC(O)CS(=O)(=O)O (configuration not stated)
inactive: [1] 33.2% | [2] -3.55% | [3] 8.25% | [4] -4.05% | [5] 1.4% | [6] -9.1%

O=c1[nH]c(=S)[nH]n1C(=S)n1[nH]c(=S)[nH]c1=O
inactive: [1] 5.35% | [2] -2.65% | [3] 8.7% | [4] -7.8% | [5] 13.1% | [6] 9.6%

O=[N+]([O-])c1ccc(N2CCCC2)cc1
inactive: [1] 14.2% | [2] -8.05% | [3] -6.9% | [4] 0.8% | [5] 13.8% | [6] -16.7%

C(=C1\CCC/C(=C/c2ccccc2)C1=NNc1ccccc1)/c1ccccc1
inactive: [1] 19.7% | [2] 2.35% | [3] 6.45% | [4] 18.1% | [5] 11% | [6] 24.1%

O=C1/C(=C/c2ccc3c(c2)OCO3)CC/C1=C\c1ccc2c(c1)OCO2
inactive: [1] -10.2% | [2] 5.35% | [3] -19.7% | [4] -55.6% | [5] -13.7% | [6] -26.9%

O=c1[nH]c(=O)c2[nH]c(=O)[nH]c2[nH]1
inactive: [1] 8.35% | [2] -7.15% | [3] -13.5% | [4] 27.9% | [5] 7.25% | [6] -17.9%
